Consider 40 molecules from PubChem BioAssay (NCI).

This is part of a sample that, as a whole, favours compounds with a hit. Of some 83,000 tested, about 20% had one in any assay.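 The test compound was applied at a single concentration to cells in 96-well plates for 48 hours, and percent growth was recorded.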 A number with no mark means an inactive call. Calls of active or inactive are those of the source.

The test relates to NCI-H522 lung. As to the kind of experiment: NCI-60 one-dose screen, 48 h (100 = growth as untreated, 0 = no growth, -100 = all killed). The settings on record: 10 µM unless noted. On the procedure:
Growth inhibition of the NCI-H522 human Non-Small Cell Lung tumor cell line is measured as a screen for anti-cancer activity. Cells are grown in 96 well plates and exposed to the test compound for 48 hours. Compounds are tested at a single concentration, which is 10^-5 M for most compounds. The reported endpoint is percent growth (GI% or GIPRCNT), where numbers from 0 - 100% represent growth inhibition, and numbers from -100% - 0 represent cell death. For example, a value of 40 represents 60% growth inhibition. A value of 0 means no net growth occurred over the course of the experiment. A value of -40 indicates 40% of cells at the beginning of the experiment died by the end of the experiment. A value of -100 means all cells are dead at the end of the experiment.
NCI-60 Human Tumor Cell Lines Screen was performed using the standard one-dose NCI protocol, which is described in more detail at https://dtp.cancer.gov/discovery_development/nci-60/default.htm.
Compounds with GIPRCNT values below 10 were considered active. Activity score was based on GIPRCNT using the following formula: […]
Score is 0 for GIPRCNT values of 100 or above, 50 for GIPRCNT values of 0, and 100 for GIPRCNT values of -100.
As for `CCCCCC(=O)OCc1ccccc1`, the growth is 85.7%.

As to `CCc1c(C(=O)Nc2ccc3ccccc3c2)[nH]c(C)c1C(C)=O`, the growth was 68.7%.

As to `CC(=O)Oc1cccc(OC(C)=O)c1OC(C)=O`, the growth was 75.2%.

As to `Clc1nc(-c2cccnc2)nc2sc3c(c12)CCCCCC3`, the growth is 85.7%.

In the case of `O=C(CCC(=O)OC1CCCC1)OC1CCCC1`, the growth is 79.8%.

With `Cc1ccccc1C(=O)c1ccccc1C(=O)O`, the growth is 102%.

With `COc1ccc(-c2nc3sccn3c2-c2ccnc(NCCCNS(=O)(=O)c3ccc(F)cc3)n2)cc1`, the growth is -1.46% (active).

Consider `CC/C=C\C[C@H]1C/C=C2/C(=O)C(Cl)=C[C@@H]2C/C=C\CCCC(=O)O1`, for which the growth was -60.6% (active).

For the molecule `CCC1CCc2nc3sc(C(=O)Nc4ccccc4C)c(N)c3cc2C1` (stereo not given), the growth is 28.6%.

On to `COC1=CC(c2ccc[nH]2)=N/C1=C\c1[nH]c(C)c(C(=O)CCCCC(=O)Oc2ccc3c(c2)CCC2C3CC[C@]3(C)[C@@H](O)CC[C@@H]23)c1C` (stereo not given in full), for which the growth was 12.9%.

On to `CCN1C(=O)N(CC)C2Nn3c(s/c(=C\c4cccc(F)c4)c3=O)=NC21` (stereo not given), for which the growth is 64.4%.

In the case of `COc1ccc(-c2nc(-c3nc4ccc(F)cc4[nH]3)cc3c2[nH]c2ccccc23)cc1`, the growth was 44.4%.

Consider `CC(=O)C1CCC(C)=CC1=O` (stereo not given), for which the growth is 89.7%.

Regarding `Clc1ccc2c(c1)NC1(CCSc3ccccc31)n1nccc1-2` (stereo not given), the growth is 89.7%.

As for `COc1ccc2c(c1)C(=O)/C(=C/c1ccc(O)cc1)O2`, the growth is -97.9% (active).

As for `O=S(=O)(NCCNc1cc(-c2cn(-c3ccccc3)nc2-c2ccccc2)ccn1)c1cccc2ccccc12`, the growth is 78.9%.

`COc1ccc(-c2nc3sccn3c2-c2ccnc(NCCNS(=O)(=O)c3ccc(C(F)(F)F)cc3)n2)cc1`: the growth is -1.01% (active).

`COc1cc(C2CC(c3c(C)[n+]([O-])c4ccccc4[n+]3[O-])=NN2)cc(OC)c1OC` (stereo not given): the growth is 104%.

Take `Cc1cc2c(c(=O)o1)C(c1ccc(OC(=O)N3CCOCC3)cc1)C(C#N)=C(N)O2` (stereo not given): the growth is 98.9%.

`c1ccc(CCn2nnc3c(Nc4ccc(N5CCOCC5)cc4)ncnc32)cc1`: the growth was 80.2%.

On to `Cc1cc(Nc2nc(-c3ccncc3)nc3ccccc23)n[nH]1`, for which the growth was 58.7%.

On to `COc1ccc(-c2nc3sccn3c2-c2ccnc(NCCCNS(=O)(=O)c3ccc(C)cc3)n2)cc1`, for which the growth was 21.4%.

Take `NC(=O)c1ccc2c(c1)OCO2`: the growth is 91.9%.

With `CCC(c1ccc(OC)cc1)C(CC)c1ccc(OCC[N+](C)(C)C)cc1` (stereo not given), the growth was 35%.

Take `Cc1cc(C(=O)CSc2nc3ccccc3c(=O)[nH]2)c(C)n1C`: the growth was 98.9%.

Consider `O=C(CNC1CCCCC1)Nc1ccc(-c2nc3ccccc3s2)cc1`, for which the growth was 95.5%.

As for `CCN(Cc1ccc(CN(CC)C(=O)C(Cl)(Cl)Cl)cc1)C(=O)C(Cl)(Cl)Cl`, the growth was 74%.

Take `O=c1c2cccc3c(Nc4ccc(F)cc4)ccc(c32)c2nc3ccccc3n12`: the growth is 82%.

`O=C(O)c1ccc(-n2cc(CNc3ccc(C(F)(F)F)cc3)c(-c3ccccc3)n2)cc1`: the growth is 94.3%.

`COC1=CC(c2ccc[nH]2)=N/C1=C\c1[nH]c(C)c(C(=O)CCCCC(=O)NCc2ccccc2)c1C`: the growth was -33.5% (active).

In the case of `COc1ccc(-c2nnc(COc3ccc(NC(=O)Nc4ccc(Cl)c(C(F)(F)F)c4)cc3F)o2)cc1`, the growth is -54.6% (active).

`O=C(O)c1ccc(-n2c(=O)c3ccccc3c3ccccc3c2=O)cc1`: the growth was 94.9%.

For `COc1cc(OC)c(C(=O)/C=C/c2ccc(C(F)(F)F)cc2)c(OC)c1`, the growth is 28.8%.

With `Cc1ccc(S(=O)(=O)OCC(=O)Nc2ccc(C(=O)O)c(O)c2)cc1`, the growth is 93.8%.

Take `COc1ccc(NC(=O)CSc2nc3ccccc3c(=O)n2Cc2cc(OC)c(OC)c(OC)c2)cc1`: the growth is 66.7%.

In the case of `CN(C)C/C=C/C(=O)Nc1cc2c(Nc3cccc(Cl)c3F)ncnc2cc1OCCOC(F)F`, the growth is -19.2% (active).

Take `COc1ccc2c(c1)C(C)Cc1c(N(C)C)ncnc1N2C` (stereo not given): the growth is -0.111% (active).

In the case of `Clc1ccc(-c2nc(-c3ccco3)cn3ccnc23)cc1`, the growth is 61.5%.

Consider `N#Cc1c(NC(=O)c2ccc([N+](=O)[O-])o2)[n+]([O-])c2cc(F)c(F)cc2[n+]1[O-]`, for which the growth is 101%.

For `COc1cc(OC)c(C(=O)/C=C/c2ccc(C#N)cc2)c(OC)c1`, the growth was -5.25% (active).
